Cav32 inh – Cav3.2 calcium influx blockers – cell-based, Fluo-4 calcium fluorescence, FDSS, MLSMR library, primary screen | 100,000 compounds, 4% hits | B-score at 10 µM | Cav3.2-expressing cells; active compounds read low;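 active = single-dose well whose peak fluorescence ratio is a statistical outlier from its plate by either plate-standardised score or position-corrected B-score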
PLAP act – PLAP enzyme activators, biochemical, luminescence, HTS; purified PLAP enzyme, luminescent substrate read-out; active compounds read high; Alkaline phosphatase, placental type (Homo sapiens), P05187; 96,000 compounds, 1.2% hits; activation fold at 20 µM; in the data active = activation fold above about 2
PostGolgi ctrl – growth inhibition of yeast control strain, primary screen, counter-screen for post-Golgi transport modulator project | efflux-deficient yeast background strain, growth absorbance A615, 16 h | inhibition, % at 10 µM | 98,000 compounds, 5% hits
D1 mod – D1 CRE-luciferase signal change, two-sided – cell-based, HEK293 D1, dopamine EC30, D1 allosteric modulator project, primary screen | dopamine EC30 potentiation; actives deviate in either direction | 58,000 compounds, 5.9% hits | B-score at 10 µM;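 active = luminescence count or its row- and column-corrected plate score outside the 99.7% band of the plate's sample wells, on either side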
PostGolgi yeast – phenotypic screen on post-Golgi transport, primary screen; post-Golgi transport phenotypic cell assay; inhibition, % at 10 µM; 98,000 compounds, 0.9% hits; AID 739, 2007;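 also: yeast cells grown in 1536-well plates; yeast grown about 18 h at 30C before absorbance read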
DAT uptake mod – changed hDAT dopamine uptake under cocaine IC80, either direction, primary screen, cocaine antagonist project, cell-based, LLC-PK1 hDAT, [14C]-dopamine uptake, MLSMR. Sodium-dependent dopamine transporter (Homo sapiens), Q01959. LLC-PK1 hDAT cells, [14C]-dopamine uptake with cocaine IC80; actives deviate in either direction. B-score at 10 µM. 110,000 compounds, 1.3% hits;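 active = Z score or B-score, a plate-position-corrected score, falls beyond the plate's 99.7% confidence bounds, in either direction; inactive = both scores lie inside the 99.7% bounds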;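 also: scored against the spread of the other compound wells on the same plate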
Target sequence (Q01959 whole entry, looked up): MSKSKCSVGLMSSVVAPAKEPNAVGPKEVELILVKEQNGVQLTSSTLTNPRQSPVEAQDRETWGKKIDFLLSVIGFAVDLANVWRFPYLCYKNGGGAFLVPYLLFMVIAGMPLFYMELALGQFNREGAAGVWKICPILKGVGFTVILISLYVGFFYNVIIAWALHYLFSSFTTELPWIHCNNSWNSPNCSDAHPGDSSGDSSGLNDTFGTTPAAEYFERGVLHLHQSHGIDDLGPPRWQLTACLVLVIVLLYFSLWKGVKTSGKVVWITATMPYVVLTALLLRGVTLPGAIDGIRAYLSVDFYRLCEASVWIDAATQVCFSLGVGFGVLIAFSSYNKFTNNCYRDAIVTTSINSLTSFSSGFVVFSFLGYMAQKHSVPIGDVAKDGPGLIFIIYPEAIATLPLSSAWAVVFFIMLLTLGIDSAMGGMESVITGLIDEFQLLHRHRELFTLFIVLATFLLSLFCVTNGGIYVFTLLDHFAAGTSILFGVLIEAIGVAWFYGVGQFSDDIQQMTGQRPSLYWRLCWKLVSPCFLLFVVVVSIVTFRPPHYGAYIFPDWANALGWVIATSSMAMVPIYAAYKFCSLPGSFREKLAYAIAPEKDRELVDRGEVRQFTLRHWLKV
The depositor's hits bear a star; x = no result shown. Only some compounds are listed: those with a hit (about 12% of all), similar ones and a draw of the others. Rule as the data show it, unless noted: active = inhibition above about 30%; inactive = the rest.

SMILES	Cav32 inh	PLAP act	PostGolgi ctrl	D1 mod	PostGolgi yeast	DAT uptake mod
CCc1cc2c3c(c(=O)oc2cc1OC)CCCC3	-1.1	0.9	49*	0.1	-2	0.96
COCCNC(=O)c1c(CSc2ccccc2)noc1C(=O)NCc1ccccc1	-0.43	x	x	x	x	0.46
CCOC(=O)N1CCN(CC(O)COc2ccccc2C(C)CC)CC1 (stereo not drawn)	-0.12	1.6	26	-0.079	50*	0.85
CC(C)(C)C(=O)Cn1c(=N)n(Cc2ccccc2)c2ccccc21	-4.1	x	48*	-3.3*	1	1.1
COc1cccc(-c2nc(CS(=O)(=O)c3ccccc3)no2)c1	x	1.2	-3	x	-6	-0.28
Cc1cc(C(=O)CSc2nn(-c3ccccc3)c(=S)s2)c(C)n1Cc1ccco1	x	1	12	-4.7*	0	-0.19
COc1ccc(OC)c(-n2c(=S)[nH]c3cc(C(=O)NCCCN4CCCC4=O)ccc3c2=O)c1	x	1.1	0	x	7	x
CC1(C)C(C=C(Cl)Cl)C1C(=O)N1CCN(c2ccccc2)CC1 (stereo not drawn)	-4.9*	0.9	70*	-1.3	3	0.82
O=S(=O)(c1ccc2c(c1)oc1ccccc12)N1CCOCC1	-0.58	0.9	3	3.4	-11	0.68
CC(NC(=O)c1cc2ccccc2o1)c1cccs1 (stereo not drawn)	-1.3	0.8	16	1.1	-6	0.27
COc1ccc(CCNC2CC(=O)N(CCc3ccccc3)C2=O)cc1OC (stereo not drawn)	0.39	1.4	x	0.057	x	-0.12
Cc1occc1-c1nnc(SCC(=O)c2c[nH]c3ccccc23)n1C	0.45	0.6	4	0.64	-2	-0.6
COC(=O)c1ccc2c(c1)N(Cc1nc(-c3ccc(Cl)cc3)oc1C)C(=O)C1CCCN21 (stereo not drawn)	x	x	x	-0.32	x	x
Cc1c(Cl)cccc1NC(=O)c1ccc(-n2ccnc2)nc1	1.8	1.1	34*	x	2	0.96
C=CCn1c(SCC(=O)Nc2ncc(Cc3cc(C(F)(F)F)ccc3Cl)s2)nnc1-c1ccncc1	-0.27	0.9	-6	x	2	0.36
CN(C)c1nc(-c2ccccc2)c2cnn(Cc3ccccc3)c2n1	1.1	0.8	11	-0.57	2	-0.58
CCC(C)NC(=O)C1CCN(S(=O)(=O)c2ccc(OC)cc2)CC1 (stereo not drawn)	0.24	0.8	0	x	1	-0.51
Nc1ccc(C2CCCc3nonc32)c2nonc12 (stereo not drawn)	0.57	0.8	6	-2.8*	-2	-0.066
CCCCN1CC(O)=C(c2nc3ccccc3[nH]2)C1=N	x	1.2	30*	0.48	4	x
C=CCN1C(=O)C(C)(C)N(C(C)=O)c2ccccc21	x	x	x	-0.025	x	x
CC(NC(=O)Nc1ccc(F)cc1F)c1ccncc1 (stereo not drawn)	x	0.9	-8	0.021	6	-0.58
CCCc1nc(SCC(=O)N2CCN(c3ccccc3)CC2)c2c(=O)n(C)c(=O)n(C)c2n1	x	x	4	-1.6	-4	-0.43
O=C(COc1ccc(S(=O)(=O)N2CCCCC2)cc1)NCc1cccnc1	-0.5	0.9	-3	x	-13	-0.025
CCOC(=O)CCC(=O)N1CCOCCOCCN(C(=O)CCC(=O)OCC)CCOCCOCC1	0.82	1.4	13	x	-3	-0.025
Cc1ccc(S(=O)(=O)NNC(=O)c2snnc2C)cc1	0.009	1.2	1	x	-4	0.084
SMILES	Cav32 inh	PLAP act	PostGolgi ctrl	D1 mod	PostGolgi yeast	DAT uptake mod
COc1ccccc1-c1nnc(SCC(=O)c2ccc(C3CCCCC3)cc2)n1Cc1ccco1	-4.7*	1.3	7	x	4	0.41
Cc1ccc(SCC(=O)NCCSC(C)(C)C)cc1	0.013	0.8	4	x	7	2.8
Cc1cc(C(F)(F)F)nn1CC(=O)NNC(=S)Nc1ccc(F)cc1	-0.021	2.8*	5	x	2	-0.11
Cc1ccc(N(CC(=O)N/N=C/c2cc(C)n(-c3ccccc3)c2C)S(C)(=O)=O)c(C)c1	-6.7*	1.3	19	x	13	1.1
CN(c1ccc(OCC(=O)N2CCCCC2)cc1)S(=O)(=O)c1cccs1	0.92	1.6	-2	x	3	3*
CCOC(=O)Cc1cc(=O)[nH]c(/N=C(\N)Nc2ccc(C)cc2C)n1	-2.8	1.5	4	x	-4	0.18

Screening data: PubChem BioAssay, several laboratories
